# Laboratory results from paper PMC11062922 (Nature Chemical Biology, 2023).
# Read-outs that look alike come from different tables or passages of the source.
# What was measured:
# Parameters in all cases: species or system human, MV4-11 + K-562 + COLO205 + SK-N-BE2 + OVCAR-8
# [1] = tested on: ACVR1B; conditions: read-out: apparent Kd, n = 1
# [2] = tested on: ACVR2B; conditions: read-out: apparent Kd, compound concentrations: 100 nM and 1000 nM (sheet 'Samples'), n = 1
# [3] = tested on: BUB1; conditions: read-out: apparent Kd; compound concentrations: 100 nM and 1000 nM (sheet 'Samples'), CATDS: 2.9368799543599802E-2; n = 1
# [4] = tested on: CIT; conditions: read-out: apparent Kd, n = 1
# [5] = tested on: CSNK1D; conditions: read-out: apparent Kd, n = 1
# [6] = tested on: CSNK1E; conditions: read-out: apparent Kd, n = 1
# [7] = tested on: EPHA1; conditions: read-out: apparent Kd; compound concentrations: 100 nM and 1000 nM (sheet 'Samples'), CATDS: 4.4029751359189198E-2; n = 1
# [8] = tested on: FLT3; conditions: read-out: apparent Kd; compound concentrations: 100 nM and 1000 nM (sheet 'Samples'), CATDS: 4.1263088221053297E-2; n = 1
# [9] = tested on: FRK; conditions: read-out: apparent Kd; compound concentrations: 100 nM and 1000 nM (sheet 'Samples'), CATDS: 4.1342549308714401E-2; n = 1
# [10] = tested on: FYN; conditions: read-out: apparent Kd; compound concentrations: 100 nM and 1000 nM (sheet 'Samples'), CATDS: 3.5075113560986498E-2; n = 1
# [11] = tested on: MAPK14; conditions: read-out: apparent Kd, n = 1
# [12] = tested on: MAPKAPK2; conditions: read-out: apparent Kd; compound concentrations: 100 nM and 1000 nM (sheet 'Samples'), CATDS: 3.21088228610018E-2; n = 1
# [13] = tested on: NLK; conditions: read-out: apparent Kd; compound concentrations: 100 nM and 1000 nM (sheet 'Samples'), CATDS: 0.113621067973222; n = 1
# [14] = tested on: PKN3; conditions: read-out: apparent Kd, n = 1
# [15] = tested on: PTK6; conditions: read-out: apparent Kd; compound concentrations: 100 nM and 1000 nM (sheet 'Samples'), CATDS: 4.3994171841747899E-2; n = 1
# [16] = tested on: RET; conditions: read-out: apparent Kd; compound concentrations: 100 nM and 1000 nM (sheet 'Samples'), CATDS: 0.126907733860845; n = 1
# [17] = tested on: RIPK2; conditions: read-out: apparent Kd, n = 1
# [18] = tested on: RIPK3; conditions: read-out: apparent Kd; compound concentrations: 100 nM and 1000 nM (sheet 'Samples'), CATDS: 3.6654773493518103E-2; n = 1
# [19] = tested on: SIK3; conditions: read-out: apparent Kd; compound concentrations: 100 nM and 1000 nM (sheet 'Samples'), CATDS: 2.9281323909689301E-2; n = 1
# [20] = tested on: SLK; conditions: read-out: apparent Kd; compound concentrations: 100 nM and 1000 nM (sheet 'Samples'), CATDS: 3.3087406541094599E-2; n = 1
# [21] = tested on: TESK2; conditions: read-out: apparent Kd, n = 1
# [22] = tested on: TGFBR1; conditions: read-out: apparent Kd, compound concentrations: 100 nM and 1000 nM (sheet 'Samples'), n = 1
# [23] = tested on: TGFBR2; conditions: read-out: apparent Kd, n = 1
# [24] = tested on: CSNK1A1; conditions: read-out: apparent Kd, n = 1
# [25] = tested on: MAP2K4; conditions: read-out: apparent Kd; compound concentrations:100 nM and 1000 nM (sheet 'Samples'); n = 1
# [26] = tested on: MAP4K2; conditions: read-out: apparent Kd; compound concentrations:100 nM and 1000 nM (sheet 'Samples'); n = 1
# [27] = tested on: PRKD2; conditions: read-out: apparent Kd, n = 1
# [28] = tested on: PRKD3; conditions: read-out: apparent Kd, n = 1
# [29] = tested on: BRAF; conditions: read-out: apparent Kd; compound concentrations: 100 nM and 1000 nM (sheet 'Samples'), CATDS: 0.43506507859715299; n = 1
# [30] = tested on: CDC42BPG; conditions: read-out: apparent Kd; compound concentrations: 100 nM and 1000 nM (sheet 'Samples'), CATDS: 0.27820560825635698; n = 1
# [31] = tested on: OPA1; conditions: read-out: apparent Kd; compound concentrations: 100 nM and 1000 nM (sheet 'Samples'), CATDS: 7.7038231613769201E-2; n = 1
# [32] = compound concentrations:100 nM and 1000 nM (sheet 'Samples')
structure (smiles),measurement,setting,value
Nc1ncnc2c1ncn2-c1cccc(F)c1 [SKF-97560],potency estimated from few doses,"[1]; compound concentrations: 100 nM and 1000 nM (sheet 'Samples'), CATDS: 5.4958812802740099E-2",352 nM
same,potency estimated from few doses,[2]; CATDS: 3.61499985403008E-2,987 nM
same,potency estimated from few doses,[3],2060 nM
same,potency estimated from few doses,"[4]; compound concentrations: 100 nM and 1000 nM (sheet 'Samples'), CATDS: 3.19087660473499E-2",1490 nM
same,potency estimated from few doses,"[5]; compound concentrations: 100 nM and 1000 nM (sheet 'Samples'), CATDS: 4.1820376814662601E-2",661 nM
same,potency estimated from few doses,"[6]; compound concentrations: 100 nM and 1000 nM (sheet 'Samples'), CATDS: 3.1298508243452101E-2",1600 nM
same,potency estimated from few doses,[7],581 nM
same,potency estimated from few doses,[8],684 nM
same,potency estimated from few doses,[9],681 nM
same,potency estimated from few doses,[10],1080 nM
same,potency estimated from few doses,"[11]; compound concentrations: 100 nM and 1000 nM (sheet 'Samples'), CATDS: 3.4547137011971901E-2",1140 nM
same,potency estimated from few doses,[12],1450 nM
same,potency estimated from few doses,[13],94.9 nM
same,potency estimated from few doses,"[14]; compound concentrations: 100 nM and 1000 nM (sheet 'Samples'), CATDS: 8.07286972312308E-2",168 nM
same,potency estimated from few doses,[15],582 nM
same,potency estimated from few doses,[16],80 nM
same,potency estimated from few doses,"[17]; compound concentrations: 100 nM and 1000 nM (sheet 'Samples'), CATDS: 0.22838556729877599",34.9 nM
same,potency estimated from few doses,[18],948 nM
same,potency estimated from few doses,[19],2090 nM
same,potency estimated from few doses,[20],1310 nM
same,potency estimated from few doses,"[21]; compound concentrations: 100 nM and 1000 nM (sheet 'Samples'), CATDS: 3.8437234907131197E-2",828 nM
same,potency estimated from few doses,[22]; CATDS: 6.0050656716600502E-2,293 nM
same,potency estimated from few doses,"[23]; compound concentrations: 100 nM and 1000 nM (sheet 'Samples'), CATDS: 8.5809969501024E-2",151 nM
Cl.c1ccc(-c2nc3n(c2-c2ccc4c(c2)OCO4)CCC3)nc1 [SB-400868-A],potency estimated from few doses,[1]; [32],87 nM
same,potency estimated from few doses,[24]; [32],369 nM
same,potency estimated from few doses,[5]; [32],150 nM
same,potency estimated from few doses,[6]; [32],262 nM
same,potency estimated from few doses,[25],1900 nM
Cc1cccc(-c2nc(Nc3ccncc3)c3ccccc3n2)n1 [GW855857X],potency estimated from few doses,[1]; [32],0.502 nM
same,potency estimated from few doses,[4]; [32],1120 nM
same,potency estimated from few doses,[5]; [32],897 nM
same,potency estimated from few doses,[6]; [32],1190 nM
same,potency estimated from few doses,[26],1630 nM
same,potency estimated from few doses,[11]; [32],1470 nM
same,potency estimated from few doses,[14]; [32],75.5 nM
same,potency estimated from few doses,[27]; [32],3.39 nM
same,potency estimated from few doses,[28]; [32],6.73 nM
same,potency estimated from few doses,[17]; [32],590 nM
same,potency estimated from few doses,[21]; [32],1340 nM
same,potency estimated from few doses,[23]; [32],855 nM
CN(C)CCOc1ccc(-c2cc(-c3ccc4c(c3)CCC4=NO)c(-c3ccncc3)o2)cc1.Cl [SB-682330-A],potency estimated from few doses,"[1]; compound concentrations: 100 nM and 1000 nM (sheet 'Samples'), CATDS: 0.32185082744978499",1130 nM
same,potency estimated from few doses,[29],644 nM
same,potency estimated from few doses,[30],1600 nM
Cc1ccnc2ccc(-c3sc(N)nc3-c3ccccn3)nc12 [GW777257X],potency estimated from few doses,"[1]; compound concentrations: 100 nM and 1000 nM (sheet 'Samples'), CATDS: 0.44095653710551203",5.66 nM
same,potency estimated from few doses,[2]; CATDS: 9.05518688532823E-2,854 nM
same,potency estimated from few doses,"[24]; compound concentrations: 100 nM and 1000 nM (sheet 'Samples'), CATDS: 7.5324168753573395E-2",1730 nM
same,potency estimated from few doses,[31],1570 nM
same,potency estimated from few doses,"[27]; compound concentrations: 100 nM and 1000 nM (sheet 'Samples'), CATDS: 0.11729729568005599",384 nM
same,potency estimated from few doses,"[28]; compound concentrations: 100 nM and 1000 nM (sheet 'Samples'), CATDS: 0.118060499220425",377 nM
same,potency estimated from few doses,"[17]; compound concentrations: 100 nM and 1000 nM (sheet 'Samples'), CATDS: 9.3212886773084105E-2",776 nM
same,potency estimated from few doses,[22]; CATDS: 0.51991943788690098,4.12 nM
same,potency estimated from few doses,"[23]; compound concentrations: 100 nM and 1000 nM (sheet 'Samples'), CATDS: 8.4852154522950404E-2",1070 nM
